Screens (PubChem BioAssay)
ALDH1A1 inh: qHTS Assay for Inhibitors of Aldehyde Dehydrogenase 1 (ALDH1A1); Aldehyde dehydrogenase 1A1 (Homo sapiens), P00352; Purified ALDH1A1, NADH fluorescence, propionaldehyde substrate; Potency, µM (series often up to 75.3 µM), for the others: at the top dose activity, negative = inhibition, actives largely listed as inhibitors; actives 7.3% (n = 220,000); AID 1030, 2008;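 also: potency is read from the fitted curve at half-maximal effect; plate controls were no enzyme wells and a reference inhibitor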
HPGD inh: qHTS Assay for Inhibitors of HPGD (15-Hydroxyprostaglandin Dehydrogenase). purified HPGD, NADH fluorescence kinetic, PGE2 substrate. actives 4.3% (n = 150,000). AID 894, 2007. Potency, µM, for the others: at the top dose activity change, negative = inhibition, actives largely listed as inhibitors. 15-hydroxyprostaglandin dehydrogenase [NAD(+)] (Homo sapiens), P15428; also: potency is read from the fitted curve at half-maximal effect
Target sequence (P15428 whole entry, looked up): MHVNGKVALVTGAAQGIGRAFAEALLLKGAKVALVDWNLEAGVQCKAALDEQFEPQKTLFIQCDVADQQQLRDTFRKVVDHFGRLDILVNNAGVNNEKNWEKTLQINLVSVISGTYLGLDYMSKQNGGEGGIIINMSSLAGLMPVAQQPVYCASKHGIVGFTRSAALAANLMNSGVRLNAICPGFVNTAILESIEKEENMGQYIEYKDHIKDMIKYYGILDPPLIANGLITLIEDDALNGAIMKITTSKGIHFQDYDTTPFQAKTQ
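NADH formation kinetics: reaction with 30 uM PGE2 and 1 mM NAD+ (final), 20 nM enzyme, Tris-HCl pH 8 with Tween 20, after 15 min compound preincubation at room temperature. Fluorescence change, last versus first of five reads.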
PNC assembly inh: High Content Assay for Compounds that inhibit the Assembly of the Perinucleolar Compartment; PC3M PTB-GFP, PNC prevalence imaging, 16 h; hits give low values; activity change (PNC), negative = inhibition, % at 10 µM; actives 3.1% (n = 140,000);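 active = readout at or below -70, meaning at least 70% loss of cells showing the perinucleolar compartment, a nuclear body marking cancer cells; inconclusive = readout between -30 and a set limit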;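 also: plate controls were DMSO wells for no effect and camptothecin positive control wells for full effect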
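Read-out is percentage of cells bearing a perinucleolar compartment, from automated 20x imaging of fixed, Hoechst-stained PC3M PTB-GFP cells. Cells were seeded 4 h, then exposed 16 h to compound (23 nl of library stock) in duplicate plates.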
* = called active by the depositor; ? = inconclusive; . = not tested or not shown; [ ] = remark or other dose. In the library only some 11% were active in any assay of this set; here they are far more common. Unless noted, calls follow the shape of the dose curve; as a rule, active = well fitted inhibition curve with a large enough effect (not every such curve was filed as active); inconclusive = small, poorly fitted or top-dose-only effect, or another doubt; inactive = no such curve, though single readings can be large or run the other way. Unless noted, % is scaled to controls: 0 for no effect and ±100 for the full control effect.

SMILES	ALDH1A1 inh	HPGD inh	PNC assembly inh
CCC(=O)c1ccc(OCC(O)CN2CCCCC2)cc1 (centres undefined)	20%	-8%	31
COc1ccc(OCC(O)CNC(=O)Nc2ccccc2)cc1 (centres undefined)	-4%	.	.
c1ccc(-c2ccc(-c3cn4c(n3)CCC4)cc2)cc1	?	-29%	25
CC(=O)Nc1ccc(OCC(O)Cn2c3ccccc3c3ccccc32)cc1 (centres undefined)	15%	-12%	?
CCCCNC(=O)CC1Nc2ccccc2NC1=O (centres undefined)	?	-26%	8
Cc1cc(C)n(CC(O)Cn2c3ccccc3c3ccccc32)n1 (centres undefined)	?	?	9
CS(=O)(=O)N(CC(=O)Nc1ccccc1C(=O)NCc1ccco1)c1ccccc1F	0%	.	.
COc1ccc(C2C(C(=O)c3ccco3)=C(O)C(=O)N2c2nnc(C)s2)cc1 (centres undefined)	-13%	.	.
Cc1nc(-c2ccc(C(F)(F)F)cc2)sc1C(=O)NN	1.1µM*	.	.
Cc1sc2ncnc(SCC(=O)NC(C)(C)C)c2c1C	-2%	.	.
N[C@H](CCC(=O)NCC(=O)O)C(=O)O	0%	-5%	.
COc1cccc(/C=N/N=C(\N)c2nonc2N)c1O	3%	.	.
Nc1ccc(C(=O)N2CCCC2)cc1	-6%	28µM*	?
Cc1ccc(C(OCC(C)(C)C[N+](C)(C)C)c2ccccc2)cc1 (centres undefined)	-9%	.	.
COc1ccc(NC(=O)c2cc3c(=O)n(C)c4ccccc4c3s2)cc1OC	-5%	.	.
O=c1c([N+](=O)[O-])c(NCCN2CCCCCC2)c2ccccc2n1-c1ccccc1	4µM*	-10%	?
Cc1cc2nsnc2c(S(=O)(=O)NCC(=O)O)c1C	2%	-12%	?
Cc1[nH][nH]c(=O)c1C(c1ccc(-c2ccc(F)cc2)o1)c1c(C)[nH][nH]c1=O	25µM*	.	.
COc1ccc(NC(=O)N2CCC3(CC2)CCN(S(C)(=O)=O)CC3)cc1	25%	-5%	.
CCCCOC(=O)c1cccc(NC(=O)CCC(=O)O)c1	0%	-9%	52
Cc1ccc(-n2ncc3c(=O)n(CC(=O)NCc4ccco4)cnc32)cc1	7%	-20%	-100*
CCOC(=O)C1CNc2cc(S(=O)(=O)CC)ccc2O1 (centres undefined)	-3%	.	.
CCOC(=O)C1CCCN(Cc2cc(Br)ccc2OC)C1 (centres undefined)	10µM*	-3%	39
COc1ccc2[nH]cc(CCNc3ncnc4ccc(-c5ccccc5OC)cc34)c2c1	5%	.	.
CC(=O)Nc1ccc(S(=O)(=O)n2nc(-c3ccc(C)cc3)nc2N)cc1	5%	6.3µM*	-15
SMILES	ALDH1A1 inh	HPGD inh	PNC assembly inh
CC(=O)N(c1ccc(C)cc1)S(=O)(=O)c1ccc(Cl)cc1	-5%	.	.
Cc1onc(-c2c(F)cccc2Cl)c1C(=O)Nc1sc2c(c1C#N)CCC(C(C)(C)C)C2 (centres undefined)	-5%	?	-10
CCOC(=O)C1(Cc2ccccc2Cl)CCN(S(C)(=O)=O)CC1	10µM*	.	.
CSc1ccccc1NC(=O)c1cccnc1	?	-17%	31
Clc1ccc(CNc2ccccc2NCc2ccc(Cl)nc2)cn1	-5%	.	.
O=S(=O)(c1ccc(NC(=S)N/N=C/c2ccc(N3CCOCC3)cc2)cc1)N1CCOCC1	?	?	-13
CCSc1ncnc2c1sc1nc(-c3ccco3)c3c(c12)CC(C)(C)OC3	?	-21%	?
Cc1csc(SCC(=O)Nc2nc3ccccc3s2)n1	?	-8%	-9
CN1CCN(C(=O)C(N)Cc2ccccc2)CC1 (centres undefined)	-1%	.	.
COc1ccc(NC(=S)Nc2ncccc2C)cc1OC	25µM*	.	.
O=C(NC1CCS(=O)(=O)C1)c1ccc(S(=O)(=O)N2CCCCC2)cc1 (centres undefined)	25µM*	.	.
Cc1cc(C)c2[nH]c(=O)c(CN(CC3CCCO3)C(=S)NCc3ccco3)cc2c1 (centres undefined)	?	-19%	-82*
CC(Cc1ccccc1)C(=O)N(C)Cc1cccnc1 (centres undefined)	-6%	-10%	64
CC(C)(C)NC(=O)C(c1cccnc1)N(C(=O)c1ccc(Cl)nc1)C1CCCC1 (centres undefined)	5.6µM*	.	.
O=C(Nc1ccccc1Cl)C1CC(=O)n2c(nc3ccccc32)N1 (centres undefined)	10%	.	.
CC[C@@]1([C@@H]2O[C@@H]([C@H]3O[C@@](O)(CO)[C@H](C)C[C@@H]3C)C[C@@H]2C)CC[C@H]([C@]2(C)CC[C@]3(C[C@H](O)[C@@H](C)[C@@H]([C@@H](C)[C@@H](OC)C(C)C(=O)O)O3)O2)O1 (some centres undefined)	1%	-8%	.
COC(=O)c1ccc(NC(=O)CSc2ccccc2)cc1	5%	-13%	11
COC(=O)[C@@]1(Cc2ccccc2)[C@H]2c3cc(C(=O)N4CCCC4)n(Cc4cccc5ccccc45)c3C[C@H]2CN1C(=O)c1ccccc1	0%	-9%	.
COC(=O)C(CC(=O)c1ccc(Cl)cc1)c1ccc(C)cc1 (centres undefined)	-4%	-10%	-100*
O=C(O)c1nc2cc(Cl)c(Cl)cc2[nH]c1=O	-4%	-9%	.
COc1cc2c(cc1NC(=O)CSc1ccc(C)cc1)oc1ccccc12	-12%	?	28
C[C@@H](CN(C)C[C@H]1C(=O)O[C@@H]2C[C@@]3(C)CCC[C@]4(CO4)C3CC21)[C@H](O)c1ccccc1 (some centres undefined)	-8%	-2%	.
COc1ccc(CN=C2NC(=O)CC(C(=O)Nc3cc(C)cc(C)c3)S2)cc1 (centres undefined)	5%	1%	-84*
COC(=O)c1sc(NC(=O)c2cccc([N+](=O)[O-])c2)c(C(N)=O)c1C	10µM*	28µM*	?
Nc1ncnc2c1ncn2[C@@H]1O[C@H](CO)C[C@@H]1O	4%	-8%	.
SMILES	ALDH1A1 inh	HPGD inh	PNC assembly inh
Cc1cccc(NC(=O)NCc2ccc3c(c2)cc(C)n3C)c1	-9%	-17%	-108*
Cc1[nH]c2ccc(C(=O)N3CCCCC3)cc2c1C	3%	.	.
CS(=O)(=O)N1CCC2(CC1)CN(c1ccccc1)C2	10%	-8%	.
CCc1c(C)nc2ncnn2c1N1CCC(C(=O)N2CCN(c3ccc(F)cc3)CC2)CC1	?	-13%	26
CCOC(=O)c1c(C)[nH]c(C)c1C(=O)CSc1nc2ccccc2c(=O)n1-c1ccccc1C	20µM*	-8%	-12
O=C(OC1CCOC1=O)c1ccc(N2CCCC2)c([N+](=O)[O-])c1 (centres undefined)	14µM*	.	.
CCOC(=O)c1c(-c2ccc(C)s2)csc1N	3.2µM*	.	.
Nn1c(SC/C=C/c2ccccc2)nnc1-c1ccncc1	-7%	-8%	-1
CC1=NN(C(=O)c2ccc(Cn3cc(Br)c([N+](=O)[O-])n3)o2)C(O)(C(F)(F)F)C1 (centres undefined)	3%	-6%	-114*
COC(=O)c1[nH]nc2c1C(=O)N(C1CCCCC1)C2=O	?	-24%	?
CC(C)NC(=O)N1CCCC2(CCN(C(=O)c3ccncc3)CC2)C1	9%	-5%	.
O=C(NNC(=O)c1cccs1)c1ccc(Cl)c(Cl)c1	0%	-5%	-12
C[C@]12CC[C@H]3c4ccc(O)cc4CC[C@@H]3[C@H]1C/C(=N/O)[C@H]2O	-13%[13.5 µM]	-3%	.
O=C(/C=C/c1ccc(-c2ccccc2[N+](=O)[O-])o1)c1ccccc1	18µM*	-28%	53
CCC(=O)/C=C1\Sc2ccc(OC)cc2N1CCO	8%	-4%	?
CC(=O)NC(CC(=O)O)c1ccc([N+](=O)[O-])cc1 (centres undefined)	10%	.	.
COc1cc(/C=C(\C#N)c2[nH]nc(N)c2C#N)cc(OC)c1O	-7%	16µM*	6
Cc1ccc(C(=O)CC2(O)C(=O)N(CCc3ccccc3)c3ccc(Br)cc32)o1 (centres undefined)	?	-14%	41
